This note sets out measurements from PubChem BioAssay (NCATS).

Inconclusive results are not listed.

The nature of one assay: qHTS Assay for Lipid Storage Modulators (AID 1519). The settings on record: Drosophila S3 cells, BODIPY lipid droplet/cell ratio, laser cytometry; measured here: cell count channel max response; cells loaded with oleic acid. Put shortly:
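Cells seeded at 5,000 per well were treated with compounds over a concentration series and loaded with oleic acid (400 uM, as added). Lipid droplet fluorescence (488 nm excitation, 500-530 nm channel) was read by laser-scanning cytometry and normalized to 20 uM Triacsin C.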
A general note: Quantitative high-throughput screening tests each substance at several concentrations.
Regarding `CC(=O)OC1CC[C@@]2(C)C(CC[C@@]3(C)C2CC=C2C4CC(C)(C)CC[C@]4(C(=O)O)CC[C@@]23C)C1(C)C` (some centres undefined), the max response amounted to 12.5%. The same measure, in the same setting: with `CC(=O)O[C@@]1(C(C)=O)CCC2C3C=C(Cl)C4=CC(=O)C5CC5[C@@]4(C)C3CC[C@]21C` (some centres undefined) the figure was -3.69%; with `CC1CC[C@@]2(OC1)OC1CC3C4CC[C@H]5CC(O)CC[C@@]5(C)C4CC[C@]3(C)C1C2C` (some centres undefined), 27.2%. The same measure, in the same setting: with `COc1ccc(-c2coc3c(OC)c(OC)cc(OC)c3c2=O)cc1` the figure was 16.4%; with `O=c1[nH]cnc2c1nc(Cl)n2C1OC(CO)C(O)C1O` (centres undefined), 5.38%.

Staying with this assay, now noted: Drosophila S3 cells, BODIPY lipid droplet/cell ratio, laser cytometry; measured here: lipid channel max response; cells loaded with oleic acid.
`CC(C)C1COc2cc3oc(=O)ccc3cc2O1` (centres undefined): the max response is 13.7%. The same measure, in the same setting: with `NC(N)=NCCCC(NC(=O)C(N)Cc1ccc(O)cc1)C(=O)O` (centres undefined) the figure was 29%; with `CC1CC[C@@]2(OC1)OC1CC3C4CC[C@@H]5CC(O)CC[C@@]5(C)C4CC[C@]3(C)C1C2C` (some centres undefined), 17.1%. For the compound `COc1c2ccccc2nc2occc12`, the max response worked out at 38.1%. `COc1ccc2c(=O)c(CC(=O)O)coc2c1`: the max response turned out to be 14.8%. Still for that read-out and setting: for `CC1(C)OC2C(CO)OC(n3cnc4c(=O)[nH]cnc43)C2O1` (centres undefined) the value was 5.67%; for `CCOC(=O)CCCCCCCCCCCCC1C=CCC1` (centres undefined), 10.7%; for `OCc1ccccc1O[C@H]1OC(CO)C(O)C(O)C1O` (some centres undefined), 8.97%. Same read-out and setting: with `COc1ccc(/C=C/c2cc(O)cc(O[C@H]3OC(CO)C(O)C(O)C3O)c2)cc1` (some centres undefined) the figure was 23%; with `COc1c(O)cccc1O`, 5.81%. Turning to `Nc1ncnc2[nH]c(=O)[nH]c12`, the max response was 6.43%. Still for that read-out and setting: for `NCC1CCCCC1CC(=O)O` (centres undefined) the value was 26.7%; for `C#CCCCCCCCCCCCC(=O)CC(O)COC(C)=O` (centres undefined), 17.1%. On to `CCN1CCN(C(=O)NC(C(=O)NC2C(=O)N3C2SC(C)(C)C3C(=O)O)c2ccccc2)C(=O)C1=O` (centres undefined), for which the max response came to 0.752%.
